Source: PubChem BioAssay (EPA / NIEHS)
Calls of active or inactive are those of the source. The calls were made as follows: active = hit-call score of the fitted dose curve at least 0.9, where 1 is the maximum; inactive = score below 0.9.

Tests used:
[1] = read-out: Vascular endothelial growth factor receptor 2 (Homo sapiens) (UniProt P35968); assay: BSK_4H_VEGFRII: BioMAP Diversity Plus: 4H Assay for Vascular endothelial growth factor receptor 2 (VEGFR2) Biomarker Activity (AID 2283031); settings: primary human endothelial cells (HUVEC); actives raise or lower the signal
Outline: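 Primary human umbilical vein endothelial cells (4H system), 24 h exposure; cell-surface VEGFR2 measured by ELISA. Bidirectional fitting versus DMSO; cytotoxicity checked in parallel by SRB total-protein staining.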

[2] = read-out: Human Leukocyte Antigen - DR isotype (HLADR), HLA-DRA (gene 3122); assay: BSK_BE3C_HLADR: BioMAP Diversity Plus: BE3C Assay for Human Leukocyte Antigen - DR isotype (HLADR) Biomarker Activity (AID 2283032); settings: primary human bronchial epithelial cells; actives raise or lower the signal
Outline: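 BioMAP BE3C format: human bronchial epithelium, 24 h compound treatment, ELISA detection of HLA-DR, with bidirectional analysis relative to DMSO.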

[3] = read-out: Vascular cell adhesion molecule 1 (VCAM1), VCAM1 (gene 7412); assay: BSK_4H_VCAM1: BioMAP Diversity Plus: 4H Assay for Vascular cell adhesion molecule 1 (VCAM1) Biomarker Activity (AID 2283033); settings: primary human endothelial cells (HUVEC); actives raise or lower the signal;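 also: cell-surface VCAM-1 protein measured by ELISA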
Outline: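 In this human endothelial (HUVEC) system, biomarker ELISA was run 24 h after compound addition, and total protein in parallel wells was assessed by SRB at 560 nm; DMSO served as negative control.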

[4] = read-out: Interferon-gamma inducible Protein 10 (IP10), CXCL10 (gene 3627); assay: BSK_BE3C_IP10: BioMAP Diversity Plus: BE3C Assay for Interferon-gamma inducible Protein 10 (IP10) Biomarker Activity (AID 2283034); settings: primary human bronchial epithelial cells; actives raise or lower the signal
Outline: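 BE3C cells (human bronchial epithelial, primary); 24 h exposure; ELISA for IP-10; DMSO-referenced bidirectional fit.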

[5] = read-out: Monokine induced gamma interferon (MIG), CXCL9 (gene 4283); assay: BSK_BE3C_MIG: BioMAP Diversity Plus: BE3C Assay for Monokine induced gamma interferon (MIG) Biomarker Activity (AID 2283035); settings: primary human bronchial epithelial cells; actives raise or lower the signal;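 also: MIG protein measured by ELISA in BE3C cultures after 24 h of dosing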
Outline: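 hu bronchial epithelial 1° cells, 24 h cpd; MIG by ELISA; bidirectional fit, DMSO = baseline.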

[6] = read-out: Transforming growth factor beta 1 (TGFb1), TGFB1 (gene 7040); assay: BSK_BE3C_TGFb1: BioMAP Diversity Plus: BE3C Assay for Transforming growth factor beta 1 (TGFb1) Biomarker Activity (AID 2283036;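 also: TGF-b1 protein level measured by ELISA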); settings: primary human bronchial epithelial cells; actives raise or lower the signal
Outline: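 TGF-b1 measured via ELISA, 24 h after chemical dosing of human bronchial epithelial cells (BE3C). Overt cytotoxicity assessed in parallel by SRB (0.1%, TCA-fixed, 560 nm); analysis bidirectional relative to DMSO.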

[7] = read-out: Plasminogen activator inhibitor-1 (PAI1), SERPINE1 (gene 5054); assay: BSK_BE3C_PAI1: BioMAP Diversity Plus: BE3C Assay for Plasminogen activator inhibitor-1 (PAI1) Biomarker Activity (AID 2283037); settings: primary human bronchial epithelial cells; actives raise or lower the signal
Outline: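 In this multiplexed primary-cell system, bronchial epithelial cells receive test chemical and are sampled at 24 h. PAI-1 is read by ELISA, with DMSO serving as negative control for bidirectional fitting.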

[8] = read-out: urokinase plasminogen activator (uPA), PLAU (gene 5328); assay: BSK_BE3C_uPA: BioMAP Diversity Plus: BE3C Assay for urokinase plasminogen activator (uPA) Biomarker Activity (AID 2283038); settings: primary human bronchial epithelial cells; actives raise or lower the signal;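 also: uPA protein level quantified by ELISA in cell cultures; uPA read one day after compound addition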
Outline: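 Primary human bronchial epithelial cells, uPA measured by ELISA 24 h after dosing. Bidirectional change relative to DMSO; cytotoxicity checked in parallel cultures by sulforhodamine B total-protein staining.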

[9] = read-out: Urokinase-type plasminogen activator receptor (uPAR), PLAUR (gene 5329); assay: BSK_BE3C_uPAR: BioMAP Diversity Plus: BE3C Assay for Urokinase-type plasminogen activator receptor (uPAR) Biomarker Activity (AID 2283039); settings: primary human bronchial epithelial cells; actives raise or lower the signal;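 also: uPAR protein level measured by ELISA on the cells; cells exposed to compound for one day before measurement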
Outline: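 Chemically treated human bronchial epithelial cells (lung primary) are assayed for uPAR by ELISA after 24 h, with data fitted in both directions using DMSO as negative control.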

[10] = read-out: Interleukin-6 (IL6), IL6 (gene 3569); assay: BSK_CASM3C_IL6: BioMAP Diversity Plus: CASM3C Assay for Interleukin-6 (IL6) Biomarker Activity for (AID 2283040); settings: primary human coronary artery smooth muscle cells; actives raise or lower the signal
[11] = read-out: Tissue plasminogen activator (tPA), PLAT (gene 5327); assay: BSK_BE3C_tPA: BioMAP Diversity Plus: BE3C Assay for Tissue plasminogen activator (tPA) Biomarker Activity (AID 2283041); settings: primary human bronchial epithelial cells; actives raise or lower the signal;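 also: tPA level quantified by ELISA one day after compound addition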
Outline: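 Using human lung primary bronchial epithelial cells, tPA was measured by ELISA 24 h after dosing; data fitted relative to DMSO.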

[12] = read-out: Interleukin-8 (IL8), CXCL8 (gene 3576); assay: BSK_CASM3C_IL8: BioMAP Diversity Plus: CASM3C Assay for Interleukin-8 (IL8) Biomarker Activity (AID 2283042); settings: primary human coronary artery smooth muscle cells; actives raise or lower the signal;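 also: IL-8 protein level quantified by ELISA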
[13] = read-out: Human Leukocyte Antigen - DR isotype (HLADR), HLA-DRA (gene 3122); assay: BSK_CASM3C_HLADR: BioMAP Diversity Plus: CASM3C Assay for Human Leukocyte Antigen - DR isotype (HLADR) Biomarker Activity (AID 2283043); settings: primary human coronary artery smooth muscle cells; actives raise or lower the signal;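 also: cell-surface HLA-DR protein level quantified by ELISA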
[14] = read-out: Macrophage colony-stimulating factor (MCSF), CSF1 (gene 1435); assay: BSK_CASM3C_MCSF: BioMAP Diversity Plus: CASM3C Assay for Macrophage colony-stimulating factor (MCSF) Biomarker Activity (AID 2283044); settings: primary human coronary artery smooth muscle cells; actives raise or lower the signal;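 also: M-CSF protein amount quantified by ELISA after 24 h exposure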
[15] = read-out: Low-density lipoprotein receptor (LDLR), LDLR (gene 3949); assay: BSK_CASM3C_LDLR: BioMAP Diversity Plus: CASM3C Assay for Low-density lipoprotein receptor (LDLR) Biomarker Activity (AID 2283045); settings: primary human coronary artery smooth muscle cells; actives raise or lower the signal;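 also: LDLR protein level on the cell surface quantified by ELISA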
[16] = read-out: Monocyte Chemoattractant Protein-1 (MCP1), CCL2 (gene 6347); assay: BSK_CASM3C_MCP1: BioMAP Diversity Plus: CASM3C Assay for Monocyte Chemoattractant Protein-1 (MCP1) Biomarker Activity (AID 2283046); settings: primary human coronary artery smooth muscle cells; actives raise or lower the signal;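 also: MCP-1 level quantified by ELISA 24 h after dosing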
[17] = BSK_CASM3C_Proliferation: Cell Proliferation Assessment in the BioMAP Diversity Plus: CASM3C Assay (AID 2283047); settings: primary human coronary artery smooth muscle cells;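 also: sulforhodamine B total protein stain as relative cell number at 560 nm; sub-confluent cells exposed 48 h before staining; fitted both ways against DMSO so gain or loss of cell number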
[18] = read-out: Monokine induced gamma interferon (MIG), CXCL9 (gene 4283); assay: BSK_CASM3C_MIG: BioMAP Diversity Plus: CASM3C Assay for Monokine induced gamma interferon (MIG) Biomarker Activity (AID 2283048); settings: primary human coronary artery smooth muscle cells; actives raise or lower the signal;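 also: MIG protein level measured by ELISA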
[19] = read-out: serum amyloid A (SAA), SAA1 (gene 6288); assay: BSK_CASM3C_SAA: BioMAP Diversity Plus: CASM3C Assay for serum amyloid A (SAA) Biomarker Activity (AID 2283049); settings: primary human coronary artery smooth muscle cells; actives raise or lower the signal;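 also: SAA protein level quantified by ELISA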

SMILES: COP(=S)(OC)Oc1ccc([N+](=O)[O-])c(C)c1
- outcome [1]: inactive
- AC50 [2]: 20 µM (active)
- outcome [3]: inactive
- outcome [4]: inactive
- outcome [5]: inactive
- outcome [6]: inactive
- outcome [7]: inactive
- outcome [8]: inactive
- outcome [9]: inactive
- outcome [10]: inactive
- outcome [11]: inactive
- outcome [12]: inactive
- outcome [13]: inactive
- outcome [14]: inactive
- outcome [15]: inactive
- outcome [16]: inactive
- outcome [17]: inactive
- outcome [18]: inactive
- outcome [19]: inactive

SMILES: CC1(C)C(C=C(Cl)Cl)C1C(=O)OC(C#N)c1cccc(Oc2ccccc2)c1 (stereo not drawn)
- outcome [1]: inactive
- outcome [2]: inactive
- outcome [3]: inactive
- outcome [4]: inactive
- outcome [5]: inactive
- outcome [6]: inactive
- outcome [7]: inactive
- outcome [8]: inactive
- outcome [9]: inactive
- outcome [10]: inactive
- outcome [11]: inactive
- outcome [12]: inactive
- outcome [13]: inactive
- outcome [14]: inactive
- outcome [15]: inactive
- outcome [16]: inactive
- outcome [17]: inactive
- outcome [18]: inactive
- outcome [19]: inactive

SMILES: COCC(=O)N(c1c(C)cccc1C)C(C)C(=O)OC (stereo not drawn)
- outcome [1]: inactive
- outcome [2]: inactive
- outcome [3]: inactive
- outcome [4]: inactive
- outcome [5]: inactive
- outcome [6]: inactive
- outcome [7]: inactive
- outcome [8]: inactive
- outcome [9]: inactive
- outcome [10]: inactive
- outcome [11]: inactive
- outcome [12]: inactive
- outcome [13]: inactive
- outcome [14]: inactive
- outcome [15]: inactive
- outcome [16]: inactive
- outcome [17]: inactive
- outcome [18]: inactive
- outcome [19]: inactive

SMILES: C=C(C)CN(CC)c1c([N+](=O)[O-])cc(C(F)(F)F)cc1[N+](=O)[O-]
- outcome [1]: inactive
- outcome [2]: inactive
- outcome [3]: inactive
- outcome [4]: inactive
- outcome [5]: inactive
- outcome [6]: inactive
- outcome [7]: inactive
- outcome [8]: inactive
- outcome [9]: inactive
- outcome [10]: inactive
- outcome [11]: inactive
- outcome [12]: inactive
- outcome [13]: inactive
- outcome [14]: inactive
- outcome [15]: inactive
- outcome [16]: inactive
- outcome [17]: inactive
- outcome [18]: inactive
- outcome [19]: inactive

SMILES: CCOC(=O)C(C)OC(=O)c1cc(Oc2ccc(C(F)(F)F)cc2Cl)ccc1[N+](=O)[O-] (stereo not drawn)
- outcome [1]: inactive
- AC50 [2]: 29.7 µM (active)
- outcome [3]: inactive
- outcome [4]: inactive
- outcome [5]: inactive
- outcome [6]: inactive
- outcome [7]: inactive
- outcome [8]: inactive
- outcome [9]: inactive
- outcome [10]: inactive
- outcome [11]: inactive
- outcome [12]: inactive
- outcome [13]: inactive
- AC50 [14]: 0.989 µM (active)
- outcome [15]: inactive
- AC50 [16]: 8.51 µM (active)
- outcome [17]: inactive
- outcome [18]: inactive
- outcome [19]: inactive

SMILES: COC(=O)N(C(=O)N1CO[C@@]2(C(=O)OC)Cc3cc(Cl)ccc3C2=N1)c1ccc(OC(F)(F)F)cc1
- outcome [1]: inactive
- AC50 [2]: 13.8 µM (active)
- outcome [3]: inactive
- AC50 [4]: 11 µM (active)
- outcome [5]: inactive
- outcome [6]: inactive
- outcome [7]: inactive
- outcome [8]: inactive
- outcome [9]: inactive
- outcome [10]: inactive
- outcome [11]: inactive
- outcome [12]: inactive
- outcome [13]: inactive
- outcome [14]: inactive
- outcome [15]: inactive
- outcome [16]: inactive
- AC50 [17]: 12.4 µM (active)
- outcome [18]: inactive
- outcome [19]: inactive

SMILES: CCCCC(C#N)(Cn1cncn1)c1ccc(Cl)cc1 (stereo not drawn)
- outcome [1]: inactive
- outcome [2]: inactive
- outcome [3]: inactive
- outcome [4]: inactive
- outcome [5]: inactive
- outcome [6]: inactive
- outcome [7]: inactive
- outcome [8]: inactive
- outcome [9]: inactive
- outcome [10]: inactive
- outcome [11]: inactive
- outcome [12]: inactive
- outcome [13]: inactive
- outcome [14]: inactive
- outcome [15]: inactive
- outcome [16]: inactive
- outcome [17]: inactive
- outcome [18]: inactive
- outcome [19]: inactive
